From the supplement of paper PMC11732987, “Enantioselective OTUD7B fragment discovery through chemoproteomics screening and high-throughput optimisation” (Communications Chemistry, 2025)
A number with no mark means an inactive call.

What was measured:
Assay in all cases: log2 ratio of Biotin-Ahx-Ub-VS probe labelling (fragment/DMSO); higher = less target engagement (more negative = stronger competition), active = hit call of the paper (q ≤ 0.05, log2 ratio ≤ -1)
Details in all cases: compound concentration: 200 uM; treatment time: 3 h
OTUD6B = molecular target: T1, OTUD6B (UniProt Q8N6M0)
T1 sequence (whole entry): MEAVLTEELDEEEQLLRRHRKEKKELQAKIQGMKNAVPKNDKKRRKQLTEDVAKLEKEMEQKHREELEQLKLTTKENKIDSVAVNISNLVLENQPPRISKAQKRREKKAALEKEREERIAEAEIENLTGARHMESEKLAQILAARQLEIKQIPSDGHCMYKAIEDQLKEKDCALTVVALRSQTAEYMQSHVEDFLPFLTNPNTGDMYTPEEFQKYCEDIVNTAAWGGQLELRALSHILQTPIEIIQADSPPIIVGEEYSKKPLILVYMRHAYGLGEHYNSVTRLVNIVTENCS
How it was run: (§1)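 Using Biotin-Ahx-Ub-VS at 0.5 µM final for 1 h, DUBs were labelled in HEK293T lysate (495 µg per sample) that had first been treated in triplicate with fragment at 200 µM or vehicle for 3 h. NeutrAvidin enrichment, LysC and trypsin digestion and diaPASEF LC-MS/MS followed. Spectronaut label-free quantities were global-median-normalised. Values are average log2 fragment/vehicle ratios by unpaired t-test, using proteins with ≥2 unique peptides.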

OTUD7B = molecular target: T2, OTUD7B (UniProt Q6GQQ9)
T2 sequence (whole entry): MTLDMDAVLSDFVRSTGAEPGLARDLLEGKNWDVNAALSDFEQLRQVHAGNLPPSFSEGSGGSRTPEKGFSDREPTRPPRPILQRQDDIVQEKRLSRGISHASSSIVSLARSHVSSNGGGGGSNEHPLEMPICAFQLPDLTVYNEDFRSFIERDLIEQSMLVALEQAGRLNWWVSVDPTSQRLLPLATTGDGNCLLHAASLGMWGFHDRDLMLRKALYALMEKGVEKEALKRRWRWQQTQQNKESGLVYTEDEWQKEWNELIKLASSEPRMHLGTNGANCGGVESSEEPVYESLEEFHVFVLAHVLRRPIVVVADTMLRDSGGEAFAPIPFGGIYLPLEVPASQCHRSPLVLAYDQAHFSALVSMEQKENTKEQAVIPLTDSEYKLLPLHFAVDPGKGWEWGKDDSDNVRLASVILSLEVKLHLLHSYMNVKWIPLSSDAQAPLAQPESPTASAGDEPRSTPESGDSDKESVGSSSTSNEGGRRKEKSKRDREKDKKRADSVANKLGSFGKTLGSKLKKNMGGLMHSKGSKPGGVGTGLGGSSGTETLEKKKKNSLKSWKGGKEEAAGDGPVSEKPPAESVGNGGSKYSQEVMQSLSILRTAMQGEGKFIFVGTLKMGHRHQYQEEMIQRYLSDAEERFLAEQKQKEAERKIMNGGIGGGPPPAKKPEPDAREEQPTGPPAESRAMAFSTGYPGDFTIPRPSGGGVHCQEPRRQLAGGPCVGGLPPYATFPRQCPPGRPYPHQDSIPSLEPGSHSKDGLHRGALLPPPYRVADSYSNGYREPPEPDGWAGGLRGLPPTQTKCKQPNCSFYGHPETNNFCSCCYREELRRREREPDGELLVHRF
How it was run: as §1

PRPF8 = PRPF8 (UniProt Q6P2Q9)
How it was run: as §1

PSMD7 = molecular target: T3, PSMD7 (UniProt P51665)
T3 sequence (whole entry): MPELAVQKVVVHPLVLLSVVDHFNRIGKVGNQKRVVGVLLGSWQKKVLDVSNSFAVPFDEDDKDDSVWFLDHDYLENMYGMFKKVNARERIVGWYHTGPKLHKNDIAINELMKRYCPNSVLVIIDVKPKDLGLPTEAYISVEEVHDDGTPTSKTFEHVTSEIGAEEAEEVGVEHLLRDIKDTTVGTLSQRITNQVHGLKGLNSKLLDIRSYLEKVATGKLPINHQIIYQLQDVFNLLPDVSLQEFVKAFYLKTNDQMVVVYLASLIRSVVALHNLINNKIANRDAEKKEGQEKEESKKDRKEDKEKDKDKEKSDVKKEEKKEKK
How it was run: as §1

UCHL1 = UCHL1 (UniProt P09936)
How it was run: as §1

UCHL3 = molecular target: T4, UCHL3 (UniProt P15374)
T4 sequence (whole entry): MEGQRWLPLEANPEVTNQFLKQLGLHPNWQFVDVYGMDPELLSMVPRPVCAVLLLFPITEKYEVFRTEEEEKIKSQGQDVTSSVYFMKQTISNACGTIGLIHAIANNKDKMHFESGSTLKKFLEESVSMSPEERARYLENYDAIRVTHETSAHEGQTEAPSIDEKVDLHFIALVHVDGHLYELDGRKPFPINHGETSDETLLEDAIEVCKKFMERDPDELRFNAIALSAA
How it was run: as §1

UCHL5 = molecular target: T5, UCHL5 (UniProt Q9Y5K5)
T5 sequence (whole entry): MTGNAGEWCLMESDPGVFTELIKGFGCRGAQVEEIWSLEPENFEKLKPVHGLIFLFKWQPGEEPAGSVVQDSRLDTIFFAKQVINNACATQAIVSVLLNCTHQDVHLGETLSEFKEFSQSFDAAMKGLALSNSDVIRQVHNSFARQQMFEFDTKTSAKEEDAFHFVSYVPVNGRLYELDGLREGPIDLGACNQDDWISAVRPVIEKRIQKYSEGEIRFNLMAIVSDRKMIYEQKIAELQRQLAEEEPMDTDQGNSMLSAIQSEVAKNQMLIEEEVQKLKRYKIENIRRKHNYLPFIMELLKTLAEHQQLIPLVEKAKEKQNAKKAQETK
How it was run: as §1

USP10 = USP10 (UniProt Q14694)
How it was run: as §1

USP15 = molecular target: T6, USP15 (UniProt Q9Y4E8)
T6 sequence (whole entry): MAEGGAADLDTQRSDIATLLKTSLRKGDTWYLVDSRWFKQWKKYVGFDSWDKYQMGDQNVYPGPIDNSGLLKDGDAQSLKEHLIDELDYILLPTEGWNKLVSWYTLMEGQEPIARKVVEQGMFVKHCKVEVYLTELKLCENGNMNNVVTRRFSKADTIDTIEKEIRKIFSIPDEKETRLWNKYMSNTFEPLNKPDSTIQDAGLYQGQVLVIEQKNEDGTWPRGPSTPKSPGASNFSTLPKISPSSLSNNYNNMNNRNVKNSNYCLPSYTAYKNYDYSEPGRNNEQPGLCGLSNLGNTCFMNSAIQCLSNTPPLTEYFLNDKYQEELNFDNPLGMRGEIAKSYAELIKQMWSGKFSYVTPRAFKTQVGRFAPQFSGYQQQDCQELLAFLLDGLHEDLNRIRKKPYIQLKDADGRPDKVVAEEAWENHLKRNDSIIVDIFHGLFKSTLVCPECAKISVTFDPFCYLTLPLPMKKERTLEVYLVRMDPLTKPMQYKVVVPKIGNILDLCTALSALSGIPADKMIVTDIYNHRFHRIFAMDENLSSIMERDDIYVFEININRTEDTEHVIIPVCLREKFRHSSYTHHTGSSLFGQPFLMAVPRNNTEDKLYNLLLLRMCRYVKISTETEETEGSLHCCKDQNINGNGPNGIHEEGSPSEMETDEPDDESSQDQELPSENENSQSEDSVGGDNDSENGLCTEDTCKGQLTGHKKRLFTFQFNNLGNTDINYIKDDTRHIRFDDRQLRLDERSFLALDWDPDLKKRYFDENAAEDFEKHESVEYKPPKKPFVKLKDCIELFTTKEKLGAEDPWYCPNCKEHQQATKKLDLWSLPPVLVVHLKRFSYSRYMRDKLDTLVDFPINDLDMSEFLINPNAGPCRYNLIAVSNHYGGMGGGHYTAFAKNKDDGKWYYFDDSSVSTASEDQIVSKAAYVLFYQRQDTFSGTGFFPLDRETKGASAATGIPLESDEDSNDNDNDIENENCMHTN
How it was run: as §1

USP16 = USP16 (UniProt Q9Y5T5)
How it was run: as §1

Chain of USP16 (Q9Y5T5 whole entry, looked up): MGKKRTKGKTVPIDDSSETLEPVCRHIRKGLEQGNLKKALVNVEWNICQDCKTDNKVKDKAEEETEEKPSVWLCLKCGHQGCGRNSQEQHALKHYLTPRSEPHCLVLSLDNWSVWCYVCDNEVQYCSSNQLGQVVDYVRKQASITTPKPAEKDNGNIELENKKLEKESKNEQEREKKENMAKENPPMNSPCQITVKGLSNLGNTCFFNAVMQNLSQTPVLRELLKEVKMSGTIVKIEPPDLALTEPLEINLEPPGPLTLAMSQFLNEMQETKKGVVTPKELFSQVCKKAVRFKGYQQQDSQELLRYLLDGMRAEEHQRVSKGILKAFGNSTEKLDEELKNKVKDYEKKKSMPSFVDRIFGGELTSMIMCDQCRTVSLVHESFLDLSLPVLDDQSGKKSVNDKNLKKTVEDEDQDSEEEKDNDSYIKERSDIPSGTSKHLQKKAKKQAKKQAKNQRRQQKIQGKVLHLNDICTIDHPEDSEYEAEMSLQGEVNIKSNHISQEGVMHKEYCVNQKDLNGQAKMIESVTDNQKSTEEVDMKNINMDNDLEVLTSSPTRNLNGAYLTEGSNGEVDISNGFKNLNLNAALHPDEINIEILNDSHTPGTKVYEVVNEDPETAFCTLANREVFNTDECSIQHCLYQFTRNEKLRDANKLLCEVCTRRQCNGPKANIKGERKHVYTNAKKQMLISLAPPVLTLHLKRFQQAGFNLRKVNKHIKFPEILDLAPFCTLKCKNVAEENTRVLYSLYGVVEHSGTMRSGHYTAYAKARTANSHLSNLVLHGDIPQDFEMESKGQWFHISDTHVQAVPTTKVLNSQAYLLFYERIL
Chain of USP10 (Q14694 whole entry): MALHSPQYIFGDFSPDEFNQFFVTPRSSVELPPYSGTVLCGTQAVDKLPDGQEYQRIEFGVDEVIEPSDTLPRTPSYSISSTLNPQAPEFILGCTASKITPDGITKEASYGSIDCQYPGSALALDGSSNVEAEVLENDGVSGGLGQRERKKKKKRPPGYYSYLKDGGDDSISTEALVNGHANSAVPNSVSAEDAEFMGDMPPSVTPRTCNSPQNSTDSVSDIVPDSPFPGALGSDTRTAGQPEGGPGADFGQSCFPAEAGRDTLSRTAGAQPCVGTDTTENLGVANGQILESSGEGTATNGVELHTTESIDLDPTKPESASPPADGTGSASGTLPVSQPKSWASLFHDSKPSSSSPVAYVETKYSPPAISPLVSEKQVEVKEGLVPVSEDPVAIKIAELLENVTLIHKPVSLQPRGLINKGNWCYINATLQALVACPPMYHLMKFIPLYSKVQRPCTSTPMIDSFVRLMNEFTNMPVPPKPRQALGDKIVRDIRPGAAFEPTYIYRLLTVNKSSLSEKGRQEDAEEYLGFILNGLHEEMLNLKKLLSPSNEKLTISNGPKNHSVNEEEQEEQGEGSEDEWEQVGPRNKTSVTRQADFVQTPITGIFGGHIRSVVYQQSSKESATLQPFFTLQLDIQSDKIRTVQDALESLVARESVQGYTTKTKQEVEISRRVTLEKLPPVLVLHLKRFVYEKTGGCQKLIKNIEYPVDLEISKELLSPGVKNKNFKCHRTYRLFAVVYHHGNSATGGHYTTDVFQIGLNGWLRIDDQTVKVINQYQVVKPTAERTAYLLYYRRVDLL
Chain of UCHL1 (P09936 whole entry, looked up): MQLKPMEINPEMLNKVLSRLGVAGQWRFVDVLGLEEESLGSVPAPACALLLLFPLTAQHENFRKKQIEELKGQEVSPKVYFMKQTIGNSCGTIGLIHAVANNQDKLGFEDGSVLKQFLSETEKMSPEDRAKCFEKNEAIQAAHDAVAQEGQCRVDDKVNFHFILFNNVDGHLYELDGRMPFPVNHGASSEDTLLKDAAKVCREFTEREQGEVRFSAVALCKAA

O=C(CCl)N1CCC(C(O)c2ccc(F)cc2)CC1 (stereo not given) was tested, and the “log2 ratio of Biotin-Ahx-Ub-VS probe labelling” value (from here on “log2 ratio”) (OTUD6B) was 0.0694, the “log2 ratio” value (OTUD7B) was -0.134 and the “log2 ratio” value (PRPF8) was -0.0885. The “log2 ratio” value (PSMD7) was -0.0381, the “log2 ratio” value (UCHL1) was -1.31 (active) and the “log2 ratio” value (UCHL3) was 0.426. For the same compound, the “log2 ratio” value (UCHL5) was 0.12, the “log2 ratio” value (USP10) was -0.257 and the “log2 ratio” value (USP15) was 0.278. For the same compound, the “log2 ratio” value (USP16) was 0.191.
